According to PubChem BioAssay (Tox21):
Values without a mark were called inactive. Results filed as inconclusive are left out. Entries that show only a call come without a potency. Active and inactive are the calls of the source. Unless noted, calls follow the shape of the dose curve; as a rule, active = well fitted curve in the direction sought with a large enough effect in the repeat runs; inconclusive = weak or mixed curves; inactive = no such curve, though single readings can be large; an effect the other way counts as inactive or inconclusive.

Experiments:
[1] = target: Thyrotropin receptor (Homo sapiens) (UniProt P16473); experiment: qHTS assay to identify small molecule antagonists of the thyroid stimulating hormone receptor (TSHR) signaling pathway (AID 1259385; calls by dose curve; also: nearly all actives have a fitted effect of over 20% in size)
Procedure, shortened: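 TSHR-HEK293 cells were plated and held 18 h at 37C/5% CO2, then given compound plus Ro20-1724 and stimulated with TSH at 1.5 ng/mL final. After 30 min at room temperature, cAMP was detected with cAMP-d2/anti-cAMP-cryptate (1 h) by fluorescence.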

[2] = qHTS assay to identify small molecule agonists of the estrogen receptor alpha (ER-alpha) signaling pathway in the presence of an antagonist - cell viability counter screen (AID 1259386);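 also: series mostly up to about 92 µM; cells exposed to compounds for 22 h at 37 °C before the viability read; nearly all actives have a fitted effect of over 30% in size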
Procedure, shortened: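 In this counter screen, compound effects on VM7Luc4E2 viability were tested in the presence of the antagonist ICI-182,780 at 10.0nM final. Compounds were dosed at 15 concentrations, exposure lasted 22hr, and the CellTiter-Fluor signal was read.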

[3] = target: Progesterone receptor (Homo sapiens) (UniProt P06401); experiment: qHTS assay to identify small molecule agonists of the progesterone receptor (PR) signaling pathway (AID 1346784; calls by dose curve; also: nearly all actives have a fitted effect of over 30% in size; also: potency is read from the fitted curve at half-maximal effect)
Procedure, shortened: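 Cells (PR-UAS-bla HEK 293T, GripTite) were plated in assay medium containing 2% charcoal-stripped FBS and incubated 6 hr. Test compounds in DMSO were added for 16 hr at 37C. FRET substrate was then loaded for 2 hr at room temperature before fluorescence reading.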

[4] = qHTS assay to identify small molecule antagonists of the progesterone receptor (PR) signaling pathway - cell viability counter screen (AID 1346798); also: series mostly up to about 92 µM; nearly all actives have a fitted effect of over 50% in size
Procedure, shortened: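 Counter screen for cytotoxicity: viability of PR-UAS-bla HEK293T cells was measured with CellTiter-Glo luminescence following 16 hr compound exposure in the presence of R5020.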

[5] = qHTS assay to identify small molecule agonists of the progesterone receptor (PR) signaling pathway - cell viability counter screen (AID 1346799; calls by dose curve; also: nearly all actives have a fitted effect of over 45% in size; also: potency is read from the fitted curve at half-maximal effect)
Procedure, shortened: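 Cells (PR-UAS-bla HEK293T) are plated at 3,000/well in 2% charcoal-stripped FBS medium, rested 6 hr, dosed and incubated 16 hr at 37C. CellTiter-Glo is then added and luminescence measured after 30 min at room temperature.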

[6] = qHTS assay to identify small molecule antagonists of the TGF-beta/Smad signaling pathway - cell viability counter screen (AID 1346824); also: nearly all actives have a fitted effect of over 50% in size
Procedure, shortened: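 SBE-bla HEK 293T cells were plated overnight at 37 C, then given compounds in DMSO plus TGF-beta1 (added as 0.25 ng/mL solution) for 5 hr. After the bla read, CellTiter-Glo was added to the same wells and luminescence read after 30 min at room temperature.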

[7] = qHTS assay to identify small molecule agonists of the TGF-beta/Smad signaling pathway - cell viability counter screen (AID 1346829); also: top concentration of the series differs between compounds; nearly all actives have a fitted effect of over 45% in size
Procedure, shortened: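 HEK 293T SBE-bla line, 5 hr compound exposure at 37 C, multiplexed CellTiter-Glo viability read by luminescence.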

[8] = qHTS assay to identify small molecule agonists of the TGF-beta/Smad signaling pathway (AID 1346859; active = well fitted activation curve with a large enough effect in the signal ratio in the repeat runs, not every such curve was filed as active; the % refers to the signal ratio; also: series mostly up to about 77 µM)
Procedure, shortened: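 Reporter line: HEK 293T with stably integrated SBE-controlled beta-lactamase. Compound exposure lasts 5 hr at 37 C and 5% CO2; substrate loading follows for 2 hr at room temperature, with emission read at 460 and 530 nm.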

[9] = target: Thyrotropin-releasing hormone receptor (Homo sapiens) (UniProt P34981); experiment: qHTS assay to identify small molecule antagonists of the thyrotropin-releasing hormone receptor (TRHR) signaling pathway (AID 1346877; active = well fitted inhibition curve with a large enough effect in the repeat runs, not every such curve was filed as active; also: series mostly up to about 51 µM)
Procedure, shortened: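 Kinetic fluorescence (3 min, 1 s resolution) following stimulation with TRH at 1 nM final; HEK293 cells bearing human TRHR; 5 min compound preincubation at RT; concentration-response over 15 points, triplicates.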

[10] = target: Thyrotropin-releasing hormone receptor (Homo sapiens) (UniProt P34981); experiment: qHTS assay to identify small molecule agonists of the thyrotropin-releasing hormone receptor (TRHR) signaling pathway (AID 1346891; calls by dose curve;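 also: HEK293 cells expressing TRHR with calcium dye readout; series mostly up to about 58 µM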)
Procedure, shortened: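 Cells: TRHR-Hek293, seeded and incubated 18 h. Dye loading: 2 h at 37 °C. Compound added from DMSO stock by pin tool. Read-out: kinetic calcium fluorescence over 3 min.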

[11] = Human pregnane X receptor (PXR) small molecule agonists, qHTS cell viability counter screen (AID 1346977); also: nearly all actives have a fitted effect of over 50% in size
Procedure, shortened: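 Cytotoxicity counter screen run in the same wells as the PXR luciferase assay, using PXR-Luc HepG2 cells in charcoal-stripped serum medium. Viability: CellTiter-Fluor fluorescence after 24hr compound treatment.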

[12] = Caspase-3/7 induction in HepG2 cells by small molecules, qHTS assay (AID 1346978); also: nearly all actives have a fitted effect of over 15% in size
Procedure, shortened: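 Wild-type HepG2 cells (2,000/well) were settled 5 h at 37 C, 5% CO2, then exposed to compounds in DMSO for 17 h. Caspase-3/7 activity was read by luminescence 30 min after adding Caspase-Glo 3/7 reagent at room temperature.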

[13] = Caspase-3/7 induction in CHO-K1 cells by small molecules, qHTS cell viability counter screen (AID 1346979); also: nearly all actives have a fitted effect of over 35% in size
Procedure, shortened: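 Cytotoxicity counter screen run in parallel with the caspase-3/7 assay: CHO-K1 cells, 16hr compound treatment at 37C, then CellTiter-Fluor for 1hr before fluorescence reading.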

[14] = Caspase-3/7 induction in CHO-K1 cells by small molecules, qHTS assay (AID 1346980); also: nearly all actives have a fitted effect of over 15% in size
Procedure, shortened: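 Wild-type cells were seeded at 1,500 per well and settled 5 hr at 37 C, 5% CO2, then exposed to DMSO-dissolved compounds for 17 hr. Caspase-Glo 3/7 reagent was added, and luminescence was read after 30min at room temperature.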

[15] = Caspase-3/7 induction in HepG2 cells by small molecules, qHTS cell viability counter screen (AID 1346981); also: series mostly up to about 92 µM; nearly all actives have a fitted effect of over 30% in size
Procedure, shortened: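 In this quantitative HTS counter screen, compounds delivered in DMSO were left on unmodified HepG2 cells for 16 hr at 37 C. Viability was then determined fluorometrically with CellTiter-Fluor, in parallel with caspase-3/7 induction in the same wells.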

[16] = target: Nuclear receptor subfamily 1 group I member 2 (Homo sapiens) (UniProt O75469); experiment: Human pregnane X receptor (PXR) small molecule agonists, qHTS assay (AID 1346982); also: nearly all actives have a fitted effect of over 35% in size; also: potency is read from the fitted curve at half-maximal effect
Procedure, shortened: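 Reporter HepG2 cells expressing PXR-Luc are cultured in charcoal-stripped FBS (5%), treated with compounds for 24 hr at 37 C, and assayed by ONE-Glo luminescence after 30 min at room temperature.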

[17] = target: Progesterone receptor (Homo sapiens) (UniProt P06401); experiment: qHTS assay to identify small molecule antagonists of the progesterone receptor (PR) signaling pathway (AID 1346795; active = well fitted inhibition curve with a large enough effect in the signal ratio in the repeat runs, not every such curve was filed as active; the % refers to the signal ratio)
Procedure, shortened: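 Antagonist mode: compounds tested against 1 nM (final) promegestone stimulation in HEK293T cells expressing PR-UAS-bla reporter, 16 hr at 37C, 5% CO2; beta-lactamase activity detected via B/G FRET substrate after 2 hr at room temperature.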

[18] = target: Nuclear receptor subfamily 1 group I member 2 (Rattus norvegicus) (UniProt Q9R1A7); experiment: Rat pregnane X receptor (rPXR) activation by small molecules, qHTS assay (AID 1346983); details: rPXR luciferase reporter cells, One-Glo luminescence, 24 h; max activation: active compounds read high; also: nearly all actives have a fitted effect of over 20% in size
Procedure, shortened: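 Cell-based rPXR luciferase reporter assay, 2,000 cells per well, rested 5hr at 37 C before compound addition in DMSO, then 24 hr at 37 C. One-Glo reagent was added and luminescence read after 30 min at room temperature.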

[19] = target: Nuclear receptor subfamily 1 group I member 2 (Homo sapiens) (UniProt O75469); experiment: CYP3A4 induction through human pregnane X receptor (PXR) by small molecules, qHTS assay (AID 1346984); also: nearly all actives have a fitted effect of over 40% in size
Procedure, shortened: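 Induction measured in HepG2-based DPX-2 cells co-expressing human PXR and a CYP3A4 promoter-driven luciferase. After a 24-hour compound exposure, cells received CYP3A4 luciferin substrate at 3uM final for 3 hours, and light output was then recorded.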

[20] = target: Nuclear receptor subfamily 1 group I member 2 (Homo sapiens) (UniProt O75469); experiment: Human pregnane X receptor (PXR) activation by small molecules, qHTS assay (AID 1346985); also: nearly all actives have a fitted effect of over 40% in size
Procedure, shortened: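 DPX-2 cells (HepG2 co-transfected with a PXR response element and a CYP3A4-promoter luciferase construct) were seeded at 2,000 per well, rested 5 hr at 37C, then exposed to DMSO-dissolved compounds for 24 hr. Activation was read as luciferase luminescence.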

Sequence of Thyrotropin-releasing hormone receptor (Homo sapiens) (P34981 whole entry, looked up): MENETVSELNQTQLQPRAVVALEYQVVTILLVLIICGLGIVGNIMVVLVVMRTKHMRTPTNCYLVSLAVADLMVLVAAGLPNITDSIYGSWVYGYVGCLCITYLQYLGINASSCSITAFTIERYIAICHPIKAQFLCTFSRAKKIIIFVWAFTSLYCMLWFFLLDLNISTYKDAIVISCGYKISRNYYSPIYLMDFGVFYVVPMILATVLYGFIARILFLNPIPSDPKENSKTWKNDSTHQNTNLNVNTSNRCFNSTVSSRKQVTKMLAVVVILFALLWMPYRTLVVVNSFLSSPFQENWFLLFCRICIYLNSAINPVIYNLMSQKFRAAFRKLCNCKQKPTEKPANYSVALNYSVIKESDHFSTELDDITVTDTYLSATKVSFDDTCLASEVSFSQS
Sequence of Nuclear receptor subfamily 1 group I member 2 (Rattus norvegicus) (Q9R1A7 whole entry, looked up): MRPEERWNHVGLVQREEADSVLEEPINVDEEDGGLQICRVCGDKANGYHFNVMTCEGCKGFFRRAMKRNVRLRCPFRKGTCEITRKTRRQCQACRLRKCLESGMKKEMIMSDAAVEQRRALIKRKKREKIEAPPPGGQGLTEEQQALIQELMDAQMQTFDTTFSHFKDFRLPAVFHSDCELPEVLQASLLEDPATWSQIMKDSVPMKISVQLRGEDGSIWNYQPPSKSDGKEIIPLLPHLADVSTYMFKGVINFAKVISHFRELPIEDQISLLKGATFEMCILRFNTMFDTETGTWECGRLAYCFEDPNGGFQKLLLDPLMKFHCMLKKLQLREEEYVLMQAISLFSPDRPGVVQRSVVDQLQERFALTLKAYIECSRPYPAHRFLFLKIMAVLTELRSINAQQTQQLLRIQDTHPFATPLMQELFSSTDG
Sequence of Progesterone receptor (Homo sapiens) (P06401 whole entry, looked up): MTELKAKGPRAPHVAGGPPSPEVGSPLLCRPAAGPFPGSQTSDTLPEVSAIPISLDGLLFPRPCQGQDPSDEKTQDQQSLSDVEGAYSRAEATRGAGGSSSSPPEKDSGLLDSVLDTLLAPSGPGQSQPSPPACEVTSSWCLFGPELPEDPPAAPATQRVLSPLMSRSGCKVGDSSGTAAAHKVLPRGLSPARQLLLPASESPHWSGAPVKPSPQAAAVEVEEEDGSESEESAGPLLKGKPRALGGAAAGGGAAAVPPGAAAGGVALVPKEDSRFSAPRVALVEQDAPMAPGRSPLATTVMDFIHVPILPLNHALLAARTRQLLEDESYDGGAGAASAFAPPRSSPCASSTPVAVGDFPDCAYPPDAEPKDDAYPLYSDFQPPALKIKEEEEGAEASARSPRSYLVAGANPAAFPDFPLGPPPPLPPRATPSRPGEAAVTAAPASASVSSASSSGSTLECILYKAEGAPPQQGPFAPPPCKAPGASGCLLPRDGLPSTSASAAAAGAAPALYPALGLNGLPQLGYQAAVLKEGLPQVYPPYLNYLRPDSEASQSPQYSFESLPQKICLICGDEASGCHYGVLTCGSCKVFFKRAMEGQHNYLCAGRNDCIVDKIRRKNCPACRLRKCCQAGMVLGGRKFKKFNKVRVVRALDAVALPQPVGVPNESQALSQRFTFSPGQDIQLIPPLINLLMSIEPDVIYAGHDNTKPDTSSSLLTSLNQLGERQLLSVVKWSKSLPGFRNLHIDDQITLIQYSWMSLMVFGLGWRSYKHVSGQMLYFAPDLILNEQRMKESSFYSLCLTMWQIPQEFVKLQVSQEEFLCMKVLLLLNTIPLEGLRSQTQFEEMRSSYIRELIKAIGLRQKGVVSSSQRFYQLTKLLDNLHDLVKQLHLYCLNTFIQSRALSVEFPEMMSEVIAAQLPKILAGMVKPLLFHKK
Sequence of Thyrotropin receptor (Homo sapiens) (P16473 whole entry, looked up): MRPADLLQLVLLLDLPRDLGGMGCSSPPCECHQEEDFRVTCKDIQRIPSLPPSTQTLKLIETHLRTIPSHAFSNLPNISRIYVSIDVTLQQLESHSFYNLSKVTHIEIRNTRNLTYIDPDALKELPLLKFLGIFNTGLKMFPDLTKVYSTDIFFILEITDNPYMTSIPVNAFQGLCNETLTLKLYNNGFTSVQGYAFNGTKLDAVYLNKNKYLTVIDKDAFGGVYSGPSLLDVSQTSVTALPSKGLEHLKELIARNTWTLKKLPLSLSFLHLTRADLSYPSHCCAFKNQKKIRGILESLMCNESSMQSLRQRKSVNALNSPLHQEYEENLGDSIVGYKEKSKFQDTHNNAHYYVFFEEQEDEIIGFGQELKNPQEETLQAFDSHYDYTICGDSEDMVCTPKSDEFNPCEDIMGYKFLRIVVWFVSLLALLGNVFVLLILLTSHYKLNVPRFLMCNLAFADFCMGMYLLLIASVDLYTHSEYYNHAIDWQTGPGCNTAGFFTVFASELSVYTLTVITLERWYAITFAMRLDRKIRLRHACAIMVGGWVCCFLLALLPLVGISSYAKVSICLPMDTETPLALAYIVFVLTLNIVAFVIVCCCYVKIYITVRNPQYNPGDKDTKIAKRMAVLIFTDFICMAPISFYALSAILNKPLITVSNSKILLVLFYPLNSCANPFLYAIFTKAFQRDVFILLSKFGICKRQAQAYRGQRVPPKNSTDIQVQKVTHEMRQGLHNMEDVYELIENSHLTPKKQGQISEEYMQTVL
Sequence of Nuclear receptor subfamily 1 group I member 2 (Homo sapiens) (O75469 whole entry, looked up): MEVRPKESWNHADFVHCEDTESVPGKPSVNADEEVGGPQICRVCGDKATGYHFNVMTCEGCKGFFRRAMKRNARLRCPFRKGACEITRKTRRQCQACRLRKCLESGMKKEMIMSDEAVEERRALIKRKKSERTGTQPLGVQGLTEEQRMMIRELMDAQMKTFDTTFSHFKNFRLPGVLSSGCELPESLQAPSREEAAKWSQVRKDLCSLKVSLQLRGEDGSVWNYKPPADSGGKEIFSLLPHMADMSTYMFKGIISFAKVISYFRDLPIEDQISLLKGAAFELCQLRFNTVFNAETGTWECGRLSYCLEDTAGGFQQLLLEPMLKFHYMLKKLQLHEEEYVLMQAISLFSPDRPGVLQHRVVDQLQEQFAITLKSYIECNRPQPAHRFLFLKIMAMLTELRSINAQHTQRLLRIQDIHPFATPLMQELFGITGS

| Compound | Potency [1] | outcome [2] | Potency [3] | Potency [4] | Potency [5] | outcome [6] | outcome [7] | outcome [8] | outcome [9] | outcome [10] | Potency [11] | outcome [12] | Potency [13] | outcome [14] | outcome [15] | Potency [16] | Potency [17] | max activation [18] [%] | Potency [19] | Potency [20] |
| --- | --- | --- | --- | --- | --- | --- | --- | --- | --- | --- | --- | --- | --- | --- | --- | --- | --- | --- | --- | --- |
| CCC(C)OC(=O)N1CCCCC1CCO (configuration not stated) | inactive | inactive | inactive | inactive | inactive | inactive | inactive | inactive | inactive | inactive | inactive | inactive | inactive | inactive | inactive | inactive | – | – | – | – |
| CC(C)(O)Cc1ccccc1 | inactive | inactive | inactive | inactive | inactive | inactive | inactive | inactive | inactive | inactive | inactive | inactive | inactive | inactive | inactive | inactive | – | – | – | – |
| C=CCn1c(=O)n([C@@H]2O[C@H](CO)[C@@H](O)[C@H]2O)c2nc(N)[nH]c(=O)c21 | inactive | inactive | inactive | inactive | – | inactive | – | inactive | inactive | inactive | inactive | inactive | inactive | inactive | inactive | inactive | inactive | -4.51 | inactive | inactive |
| CCCCC=O | inactive | inactive | inactive | inactive | – | inactive | inactive | – | inactive | inactive | inactive | inactive | inactive | inactive | inactive | inactive | inactive | – | – | – |
| C=CCSCC1Nc2cc(Cl)c(S(N)(=O)=O)cc2S(=O)(=O)N1 (configuration not stated) | inactive | inactive | inactive | inactive | inactive | inactive | – | – | inactive | inactive | inactive | inactive | inactive | inactive | inactive | – | inactive | 0.305 | – | – |
| C=CC(=O)N1CCOCC1 | inactive | inactive | inactive | – | inactive | inactive | inactive | inactive | inactive | inactive | inactive | inactive | inactive | inactive | inactive | inactive | inactive | – | – | – |
| C[N+](C)(C)CC[N+]1(C)Cc2c(Cl)c(Cl)c(Cl)c(Cl)c2C1 | inactive | inactive | inactive | inactive | inactive | inactive | inactive | inactive | inactive | inactive | inactive | inactive | inactive | inactive | inactive | inactive | – | -3.39 | inactive | inactive |
| CCCCNc1ccccc1 | inactive | inactive | inactive | – | inactive | inactive | inactive | inactive | inactive | inactive | inactive | inactive | inactive | inactive | inactive | – | inactive | – | – | – |
| CCCC(C)C(=O)O (configuration not stated) | inactive | inactive | inactive | – | 18.5 µM (active) | inactive | inactive | inactive | inactive | inactive | inactive | inactive | inactive | inactive | inactive | inactive | inactive | – | – | – |
| C#CC(O)CCCCC (configuration not stated) | inactive | inactive | 27.5 µM (active) | – | inactive | inactive | inactive | – | – | – | inactive | inactive | inactive | inactive | inactive | – | inactive | – | – | – |
| CC1=CCC2C(C1)C2(C)C (configuration not stated) | inactive | inactive | inactive | inactive | – | inactive | inactive | inactive | inactive | inactive | inactive | inactive | inactive | inactive | inactive | 48.6 µM (active) | inactive | – | – | – |
| N#CCc1ccccc1[N+](=O)[O-] | inactive | inactive | inactive | inactive | – | inactive | inactive | inactive | inactive | inactive | inactive | inactive | inactive | inactive | inactive | – | inactive | – | – | – |
| CCN(CC)S(=O)(=O)c1ccc(C(=O)O)cc1 | inactive | inactive | inactive | inactive | inactive | inactive | inactive | inactive | inactive | inactive | inactive | inactive | inactive | inactive | inactive | inactive | – | -1.28 | inactive | inactive |
| COC[C@H](c1ccc(C(F)(F)F)cc1)N1CCN(C2(C)CCN(C(=O)c3c(C)ncnc3C)CC2)C[C@H]1C | inactive | inactive | inactive | inactive | – | inactive | – | inactive | inactive | inactive | inactive | inactive | inactive | inactive | – | inactive | inactive | – | – | – |
